The campaign covered roughly 300,000 compounds. About 37,000 (12%) were called active. Cut-off read from the data, not from the text of the source: active = max response mostly above about 13% (no sharp cut-off); inactive = mostly below about 14%. The entries come from a sample that favours actives as a whole.

The assay is described as follows: Cycloheximide Counterscreen for Small Molecule Inhibitors of Shiga Toxin. Note: read at 38.3 µM for the half of the compounds with a filed dose; 0% is about no effect. The following applies: cell reporter, cycloheximide protein synthesis inhibition counterscreen; stronger effect = higher value. Background: The purpose of a counterscreen is to sort out artefacts and off-target activity.
With `COCCn1cnc2c1c(=O)n(Cc1ccc(Br)cc1)c(=O)n2Cc1ccccc1`, the max response was -1.88% (inactive).

As for `CC(=O)N1CCC(C(=O)OCc2ccc(Cl)cc2)(c2ccccc2)CC1`, the max response is 1.9% (inactive).

On to `Cc1cc(NS(=O)(=O)c2ccc(NC(=O)c3cccnc3)cc2)nc(C)n1`, for which the max response was 1.8% (inactive).

For the molecule `CC(=O)Nc1ccc(S(=O)(=O)N2CCN(C3CCCCCCC3)CC2)cc1`, the max response is -5.2% (inactive).

In the case of `Cc1cc(C)nc(N/N=C/c2c(CO)cnc(C)c2O)n1`, the max response is -2.74% (inactive).

Consider `COc1cc(CO)ccc1OCC(=O)Nc1cccc2ccccc12`, for which the max response was -2.19% (inactive).

As to `Cc1cccc(NC(=O)CSCC(=O)Nc2nnc(C3CC3)s2)c1`, the max response was 6.4% (inactive).

Consider `CCCc1cc(=O)[nH]c(SCC(=O)Nc2sc3c(c2C#N)CCCC3)n1`, for which the max response was -1.28% (inactive).

`Cn1c(/C(C#N)=C2/CCCCCN2)nc2ccccc21`: the max response is 9.03% (inactive).

On to `CC(C)C[C@@H](COc1ccccc1)N1CCN(CC(C)C)CCC1=O`, for which the max response was 12.1% (inactive).

With `COCCCn1c(Cc2csc(Nc3cccc(Cl)c3)n2)nnc1SCC(=O)OC1CCCCC1`, the max response was 1.16% (inactive).

Turning to `CCc1cc2c(=O)c(-c3ccon3)c(N)oc2cc1OC`, the max response was 40.8% (active).

Consider `COc1ccc(C2/C=C\CN(C(=O)c3ccc(C)cc3)C(Cc3ccccc3)C(=O)N2Cc2ccc(F)cc2)cc1` (stereo unspecified), for which the max response was 2.85% (inactive).

Consider `CCn1nc(C)c(CNC(=O)C2CCC(=O)N(Cc3cccc(F)c3)C2)c1C` (stereo unspecified), for which the max response was -0.425% (inactive).

As to `CCOc1ccc(N2C(=O)/C(=C/c3ccc(C)o3)N(C)C2=S)cc1`, the max response was -2.62% (inactive).

For the molecule `Cc1cccc(OC(=O)c2sc3ncn(C)c(=O)c3c2C)c1`, the max response was 32.8% (active).

For the molecule `O=C(OCCN=C1NS(=O)(=O)c2ccccc21)c1cccc([N+](=O)[O-])c1`, the max response is 0.837% (inactive).

Consider `Cc1cccc(C)c1NC(=O)C1CCCN1C(=O)OC(C)(C)C` (stereo unspecified), for which the max response is 6.96% (inactive).

Turning to `COc1ccc(OC)c(NC(=O)CN(Cc2ccc(Cl)cc2)S(C)(=O)=O)c1`, the max response is -2.07% (inactive).

Regarding `Cc1ccc(S(=O)(=O)NC(=O)c2cccc(C)c2)cc1`, the max response is 13.6% (inactive).

In the case of `COc1cccc(N(C(=O)C2COc3ccccc3O2)C(C(=O)NC2CCCCC2)c2ccc(O)cc2)c1` (stereo unspecified), the max response was 8.69% (inactive).

Regarding `Cc1ccc(C)c(NC(=O)C(OC(=O)c2ccc(C)s2)c2ccccc2)c1` (stereo unspecified), the max response is 6.66% (inactive).

Take `CC(C)(C)NCCCOc1ccc(Cl)cc1C(C)(C)C`: the max response was -3.93% (inactive).

For `COc1ccc(S(=O)(=O)N(CC(=O)NCc2ccco2)c2ccc(F)cc2)cc1`, the max response was -2.34% (inactive).

For `Cc1noc(C)c1CSCC(=O)N(CCC(C)C)c1c(N)n(Cc2ccccc2)c(=O)[nH]c1=O`, the max response was -1.36% (inactive).

`CC(=O)c1sc(NC(=O)C2=NN(c3ccccc3)C(=O)CC2)nc1C`: the max response is -0.878% (inactive).

`COc1ccc(/C=N/NC(=O)c2ccc(Cl)cc2)cc1COC(C)=O`: the max response was 1.21% (inactive).

With `CCOc1ccc(N(CC(=O)Nc2ccccc2F)S(=O)(=O)c2c(C)[nH]c(=O)[nH]c2=O)cc1`, the max response is 9.46% (inactive).

In the case of `Cc1ccc(S(=O)(=O)N2CCC(Oc3ccc(-n4cnnn4)cc3)CC2)cc1`, the max response is -4.88% (inactive).

For `CCc1ccccc1NC(=O)CN(C)S(=O)(=O)c1ccc2c(c1)c(=O)n(C)c(=O)n2C`, the max response was -5.59% (inactive).

Turning to `CC1C(=O)C(C)C(c2ccc(O)cc2)NC1c1ccc(O)cc1` (stereo unspecified), the max response is -3.88% (inactive).

For `CC(C)CNS(=O)(=O)c1ccc(OCC(=O)Nc2ccc3c(c2)OCO3)c(Cl)c1`, the max response is 5.31% (inactive).

Take `COc1ccc(CNS(=O)(=O)c2cc(-c3cc(C)no3)ccc2C(C)C)cc1`: the max response was -0.908% (inactive).

For `COc1ccc(OCCC(=O)c2ccc(OC)cc2)cc1`, the max response is 4.64% (inactive).

Take `COc1ccc(Nc2ncnc3ccc(OC)cc23)cc1`: the max response was 4.47% (inactive).

On to `CC1CCN(S(=O)(=O)c2ccc3[nH]c(=O)ccc3c2)CC1`, for which the max response is 0.735% (inactive).

For the molecule `O=C(CCc1nnc2ccc(NCCCN3CCCC3=O)nn12)NCc1ccccc1Cl`, the max response was -2.54% (inactive).

For the molecule `CC(c1ccco1)N(C(=O)Nc1ccccc1)C1CCCCC1` (stereo unspecified), the max response was 14.3% (active).

For `CC(=O)NC(CC(=O)O)c1ccc(F)cc1` (stereo unspecified), the max response was -1.3% (inactive).

For `CO/N=C/c1cn(-c2ccc(Cl)cc2)nn1`, the max response is 24.4% (active).

With `CC12CN3CCN(CC(C3)/C1=N\NC(=O)c1ccccc1N)C2`, the max response was 42.9% (active).

On to `COC(=O)c1ccc(COC(=O)c2cnc(Cl)c(Cl)c2)cc1`, for which the max response was 34.6% (active).

Consider `CN(C)CCCCCN(C)Cc1cc2ccccc2o1`, for which the max response was -0.524% (inactive).

As for `COCCNC(=O)Nc1ccc2nc(-c3ccco3)c(-c3ccco3)nc2c1`, the max response was -4.08% (inactive).

With `CCOC(=O)c1[nH]c2c(c1C)C(=O)CC(c1ccc(N(C)C)cc1)C2` (stereo unspecified), the max response was 25.5% (active).

`Cn1c(=O)[nH]c(=O)c2c1nc(N1CCN(C(c3ccccc3)c3ccccc3)CC1)n2CCO`: the max response is -4.67% (inactive).

On to `CCSc1nnc(SCC(=O)NNC(=O)c2ccccc2F)s1`, for which the max response is 6.26% (inactive).

Turning to `COc1ccc(C2(C)NC(=O)N(CC(=O)c3ccc4c(c3)OCO4)C2=O)cc1` (stereo unspecified), the max response is 1.46% (inactive).

`CCOCCCn1c(SCC(=O)Nc2cc(OC)ccc2OC)nc2ccccc2c1=O`: the max response was -2.84% (inactive).

As to `COc1cccc(NC(=S)N(CCc2c(C)[nH]c3ccccc23)Cc2ccco2)c1`, the max response is -1.95% (inactive).

For `COc1ccc(C2=NN(c3nc4ccccc4s3)C(=O)C2)cc1`, the max response is 25.8% (active).

On to `NC(=O)COC(=O)c1ccc2c(c1)C(=O)N(Cc1ccco1)C2=O`, for which the max response was -3.87% (inactive).

As for `O=C(NC(Cc1c[nH]c2ccccc12)C(=O)O)/C(=C/c1ccco1)NC(=O)c1ccccc1` (stereo unspecified), the max response is 7.91% (inactive).

On to `O=C(COC(=O)/C=C/c1ccc2c(c1)OCO2)NC1CCS(=O)(=O)C1` (stereo unspecified), for which the max response is 2.81% (inactive).

Turning to `CCN(CC(=O)Nc1ccc(Cl)c(S(=O)(=O)N(C)C)c1)Cc1nc2ccccc2c(=O)[nH]1`, the max response was -3.17% (inactive).

`CCCCNC(=O)CN1C(=O)NC(Cc2ccccc2)(Cc2ccccc2)C1=O`: the max response is -4.58% (inactive).

As for `O=C1OC2(CCCCC2)CC2=C1C1O[C@](c3ccsc3)(Cc3ccccc31)O2`, the max response was -3.19% (inactive).

On to `CCCCNC(=O)c1cn(CC)c2cc(N3CCN(C(=O)c4ccco4)CC3)c(F)cc2c1=O`, for which the max response is -2.67% (inactive).

In the case of `COc1ccc(-c2nonc2NC(=O)c2oc3ccc(F)cc3c2C)cc1OC`, the max response was 4.29% (inactive).

Consider `Cc1ccccc1Nc1c(-c2ccccc2)nc2ncccn12`, for which the max response was -1.21% (inactive).

With `O=C(c1cccs1)N(C(=O)c1cccs1)c1ccccn1`, the max response is 21.4% (active).

Consider `CS(=O)(=O)N1CCc2cc(C(=O)Nc3ccccc3)ccc21`, for which the max response is -1.85% (inactive).

As to `CCN(CC)C(=O)CSc1nnc(-c2cnccn2)n1-c1ccc(C)cc1`, the max response was 0.416% (inactive).

For the molecule `CCn1cc(C(=O)OCC(=O)Nc2cccc(C)c2)c(=O)c2ccc(C)nc21`, the max response is -2.42% (inactive).

For the molecule `COc1ccccc1N1CCN(C(=O)c2c(-c3c(Cl)cccc3Cl)noc2C)CC1`, the max response is -1.33% (inactive).

For `CCOC(=O)N1CCC(NC(=O)c2ccc3nc(N4CCOCC4)sc3c2)CC1`, the max response was -1.55% (inactive).

`CCCCC(CC)CNC(=O)C(=O)C1C(=O)Nc2ccccc21` (stereo unspecified): the max response is 15.4% (inactive).

For the molecule `CC(C)(C)n1nnnc1C(c1ccccc1F)N1CCN(C(=O)c2ccco2)CC1` (stereo unspecified), the max response is -1.72% (inactive).

As to `Cc1cc(Nc2ccccc2)n(CCC#N)n1`, the max response was -3.59% (inactive).

On to `O=C(O)c1cccc(NC(=S)N/N=C/c2c[nH]c3ccccc23)c1`, for which the max response was 19.9% (inactive).

For the molecule `O=C(CSC(=S)N1CCOCC1)c1ccccc1`, the max response was 19% (active).

As to `C/C(=N\N=C(N)N)c1ccc(Cl)cc1`, the max response was -3.34% (inactive).

As to `CCn1c(SCC(=O)NC2CC2)nnc1-c1ccncc1`, the max response was 5.06% (inactive).

As for `COc1ccc(C(=O)N2CCCC(C(=O)c3ccccc3OC)C2)cc1OC` (stereo unspecified), the max response is 9.55% (inactive).

Turning to `C=CCNC(=S)N1CCN(CCN=Cc2c(C)[nH]n(-c3ccc([N+](=O)[O-])cc3)c2=O)CC1`, the max response was -1.17% (inactive).

Regarding `Cc1cccc(NC(=O)c2ccc([N+](=O)[O-])o2)c1`, the max response was 29.4% (active).

Take `COc1ccc(-c2nnc3n2CCCCC3)cc1`: the max response is -0.714% (inactive).

Consider `COc1cccc(C(O)c2nc3ccccc3n2C)c1` (stereo unspecified), for which the max response was -2.8% (inactive).

As for `CCC(=O)Oc1cccc(C(=O)Nc2ccc(-c3nnc(-c4ccco4)o3)cc2)c1`, the max response is 35.2% (active).

Turning to `Cc1ccsc1/C=C1\SC(N2CCOCC2)=NC1=O`, the max response was 32.7% (active).

Consider `N#CC1(C#N)C(C(=O)C23CC4CC(CC(C4)C2)C3)C12CCOCC2` (stereo unspecified), for which the max response was 2.45% (inactive).

For the molecule `Cc1ccc(/C=C2/SC(=S)N(CCC(=O)NCCCN3CCOCC3)C2=O)cc1`, the max response is 11.5% (active).

In the case of `Cc1cc(C)cc(C(=O)NC(=S)Nc2ccc3[nH]c(=O)[nH]c3c2)c1`, the max response was -3.08% (inactive).

Consider `Cc1ccnc(NC(=O)CCC(=O)N(CC(=O)NCc2ccccc2)Cc2ccco2)c1`, for which the max response is -2.62% (inactive).

Regarding `CC(=O)Nc1cccc(C(=O)Nc2nc(C)cs2)c1`, the max response is 27.2% (active).

For the molecule `Cc1ccc(OC(=O)c2c(C)nn(-c3ccccc3)c2C)cc1`, the max response is 47.6% (active).

With `O=C(CSc1nc2ccc(Nc3nc(N4CCOCC4)nc(N4CCOCC4)n3)cc2s1)NCc1ccco1`, the max response was -3.23% (inactive).

As for `COc1ccc(N2CCN(C(C)=C3C(=O)c4ccccc4C3=O)CC2)cc1`, the max response was 40.7% (active).

Consider `COc1ccc(CCNC(=S)NC(=O)/C=C/c2ccc(C)cc2)cc1OC`, for which the max response is 9.56% (inactive).

Take `O=C(CN1CCN(c2cccc(Cl)c2)CC1)Nc1ccc(S(=O)(=O)N2CCOCC2)cc1`: the max response was -3.83% (inactive).

In the case of `COc1ccccc1-n1cnc2cc(NS(=O)(=O)c3ccccc3)ccc21`, the max response is 33.5% (active).

`CCNCCC(=O)N1c2ccccc2Sc2ccc(NC(=O)OCC)cc21`: the max response was -6.47% (inactive).

Consider `Cc1ccc(S(=O)(=O)N2CCN(C(=O)CSc3cc(C)ccc3C)CC2)c(C)c1`, for which the max response was 12.6% (inactive).

Regarding `COc1ccc(N2C(=O)C(CC(=O)Nc3ccccc3)N(Cc3ccc(OC)c(OC)c3)C2=O)cc1` (stereo unspecified), the max response was 14.6% (inactive).

With `O=S(=O)(NC1CCCCC1N1CCCCC1)c1ccc(Cl)cc1` (stereo unspecified), the max response was -6.15% (inactive).

As to `Cc1c(Cl)cccc1NC(=O)[C@@]1(CC(=O)O)CC(/C=C/c2ccccc2)=NO1`, the max response was 9.29% (inactive).

Take `O=C(COc1ccc2ccc(=O)oc2c1)NCC(O)c1ccccc1` (stereo unspecified): the max response was -10.7% (inactive).

With `O=c1c2ccccc2nnn1CSc1nnnn1-c1ccccc1`, the max response was 67.5% (active).

Regarding `Cc1cccc(NC(=O)/C=C/c2ccc3c(c2)OCO3)n1`, the max response was 64.4% (active).

As for `C=CCn1c(=S)sc2c(=O)[nH]c(C)nc21`, the max response is 6.52% (inactive).

`COc1ccc(-c2ocnc2C(=O)Nc2ccc3c(c2)CCC3)cc1`: the max response is -4.1% (inactive).
